# Laboratory results: paper PMC4336329 (PLoS ONE, 2015)
# Screen size: about 310,000 compounds; about 14,000 (4.5%) showed an effect of 50% or more. Effects have a minus sign here. This is one part of a sample in which strong results are shown more often than they occur.
# Target: human ether-à-go-go-related gene (hERG) potassium channel (human, UniProt Q12809)
# Assay: primary screen, population patch clamp on CHO cells stably expressing hERG; higher = less effect of the substance
# 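Note: peak tail current of the secondary pulse compared with the same well before compound.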
# human ether-à-go-go-related gene (hERG) potassium channel, sequence (Q12809 whole entry, looked up): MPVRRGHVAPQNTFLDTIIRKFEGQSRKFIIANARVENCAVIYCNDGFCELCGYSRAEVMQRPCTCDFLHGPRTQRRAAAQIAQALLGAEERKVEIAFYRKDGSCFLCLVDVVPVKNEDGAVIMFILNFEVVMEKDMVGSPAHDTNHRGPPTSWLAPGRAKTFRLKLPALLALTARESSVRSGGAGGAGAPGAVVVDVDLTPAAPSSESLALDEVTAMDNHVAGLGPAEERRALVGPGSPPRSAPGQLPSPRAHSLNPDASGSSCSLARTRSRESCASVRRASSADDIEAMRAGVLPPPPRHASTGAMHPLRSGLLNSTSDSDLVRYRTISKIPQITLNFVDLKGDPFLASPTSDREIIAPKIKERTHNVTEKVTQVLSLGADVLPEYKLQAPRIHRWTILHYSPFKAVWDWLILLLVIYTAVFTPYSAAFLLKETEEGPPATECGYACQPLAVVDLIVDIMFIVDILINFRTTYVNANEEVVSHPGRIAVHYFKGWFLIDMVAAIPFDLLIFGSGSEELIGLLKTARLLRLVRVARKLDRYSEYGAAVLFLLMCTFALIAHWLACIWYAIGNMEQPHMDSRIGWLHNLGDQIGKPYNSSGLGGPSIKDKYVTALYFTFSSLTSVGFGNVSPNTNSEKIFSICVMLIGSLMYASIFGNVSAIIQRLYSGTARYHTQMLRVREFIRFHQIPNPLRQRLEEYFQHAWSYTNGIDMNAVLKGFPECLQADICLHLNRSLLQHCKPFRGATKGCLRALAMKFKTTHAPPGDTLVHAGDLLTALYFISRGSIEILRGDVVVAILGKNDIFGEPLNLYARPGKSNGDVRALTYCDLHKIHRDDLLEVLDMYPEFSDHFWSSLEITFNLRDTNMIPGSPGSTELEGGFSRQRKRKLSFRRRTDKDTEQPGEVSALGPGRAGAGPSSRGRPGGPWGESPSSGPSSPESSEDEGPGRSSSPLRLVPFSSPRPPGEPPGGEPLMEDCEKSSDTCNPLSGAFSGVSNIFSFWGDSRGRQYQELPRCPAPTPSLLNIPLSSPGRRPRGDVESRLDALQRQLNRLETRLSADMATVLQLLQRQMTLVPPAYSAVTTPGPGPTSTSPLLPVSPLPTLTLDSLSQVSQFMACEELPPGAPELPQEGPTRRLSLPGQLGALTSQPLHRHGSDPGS
row,Structure (SMILES),"hERG current change (%, negative = inhibition) at 10uM [%]"
1,CCc1ccc(NC(=O)C2CCCN2S(=O)(=O)c2ccc3c(c2)C(C)(C)C(=O)N3C)cc1 (stereo not shown),-51
2,CNC(=O)COc1ccc(S(=O)(=O)Nc2ccccc2)cc1,14.4
3,COc1cc2c(cc1OC)C(C)N(S(=O)(=O)c1cccs1)CC2 (stereo not shown),-12.9
4,COCCN(C(=O)CCC(=O)Nc1nccs1)C(C(=O)NC(C)(C)C)c1ccc(F)cc1 (stereo not shown),-1.98
5,CCN(CC)C(=O)Cn1cc(S(=O)(=O)CC(=O)Nc2ccc(C(N)=O)cc2)c2ccccc21,18.2
6,COc1ccc(C[C@H]2CN3C(=NC[C@@H]3Cc3ccccc3)N2CCNC(=O)c2ccc(C)c(Br)c2)cc1,-74
7,CC(=O)N1CSCC1C(=O)NNS(=O)(=O)c1cccc(C(F)(F)F)c1 (stereo not shown),8.58
8,CCOC(=O)c1ccc(NC(=O)C2CC2)cc1,-18.4
9,Cl.N=c1sccn1CC(=O)N1N=C(c2ccc(Cl)cc2)CC1c1ccco1 (stereo not shown),-79.5
10,Cc1cc(Br)ccc1NC(=O)CN(C)C(=O)COc1cccc2c1OC(C)(C)C2,-8.15
11,CCC(C)Nc1nc(-c2cccc(OC)c2O)nc2ccccc12 (stereo not shown),-5.73
12,Cc1ccc(S(=O)(=O)NCc2c(-c3ccccc3)c3cc(Cl)ccc3[nH]c2=O)cc1,7.18
13,CCOC(=O)c1sc(=S)n(-c2cccc(OC)c2)c1N,-7.09
14,CCOc1ccc(CN(C)CC(=O)Nc2cccc(C)c2)cc1OC,-77
15,FC(F)(F)c1cc(-c2ccc(Cl)cc2)nc2ncnn12,-16.2
16,O=C(COC(=O)c1ccccc1NC(=O)c1ccco1)NC1CCS(=O)(=O)C1 (stereo not shown),-2.03
17,COCC1CCN(C(=O)c2cc(COc3cncc(Cl)c3)on2)C1 (stereo not shown),5.09
18,O=C(NC1CCCCC1)C(c1ccc2ncccc2c1)N(Cc1ccccc1)C(=O)c1cccs1 (stereo not shown),-60.4
19,CN(C)c1nc(SCC#N)nc(N(C)C)n1,-3.57
20,Cc1ccnc(NC(=S)NC(=O)c2ccco2)c1,-10.3
21,CCCCCOC(=O)C1=C(C)NC(=O)NC1c1ccc(N(C)C)cc1 (stereo not shown),12.5
22,CC(C)c1ccc(S(=O)(=O)N2CCC(C(=O)N3CCC3)CC2)cc1,-9.72
23,CS(=O)(=O)NCc1nnc(SCC(=O)NC2CCCCC2)n1-c1ccc(F)cc1,11.6
24,Cc1ccc(Cl)c(NC(=S)N(CCCN2CCOCC2)Cc2ccco2)c1,-35.3
25,COc1ccc(CCNC(=O)CN2CCN(c3ccccc3Cl)CC2)cc1,-19
